Results: PubChem BioAssay AID1159580 (chemical genetic matrix, 2015)
The whole screen tested about 5,500 compounds, of which about 2,000 (36%) were called active. Inconclusive results (about 18%) are left out. Rule as the data show it: active = normalized growth mostly below about 0.91 (no sharp cut-off); inconclusive = no clear call, values can overlap the other calls; inactive = mostly above about 0.92. This is one part of the list.

Experiment: chemical genetic growth profiling, strain panel (AID 1159580);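 also: tested at 20 µM; growth read once vehicle control cultures reached saturation at 30 °C; 1 = growth at the plate median or of vehicle wells; lower values mean less growth of the strain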
Conditions: S. cerevisiae deletion strains, growth OD

Measured: normalized growth

CNc1ncnc2c1ncn2[C@H]1C[C@H](OP(=O)(O)O)[C@@H](COP(=O)(O)O)O1
inactive: locus YAL040C, strain CLN3, stronger effect = lower value 0.995 | locus YCL061C, strain MRC1 (second series), stronger effect = lower value 1.01 | locus YDR363W, strain ESC2, stronger effect = lower value 1 | locus YER002W, strain NOP16, stronger effect = lower value 0.983 | locus YGR229C, strain SMI1, stronger effect = lower value 1.02 | locus YJR075W, strain HOC1, stronger effect = lower value 1.01 | locus YNL175C, strain NOP13, stronger effect = lower value 0.996 | locus YNL197C, strain WHI3, stronger effect = lower value 1 | locus YNL224C, strain SQS1, stronger effect = lower value 1 | locus YNL322C, strain KRE1, stronger effect = lower value 1.01 | locus YOR083W, strain WHI5 (second series), stronger effect = lower value 1.01 | locus YPL055C, strain LGE1, stronger effect = lower value 1.01 | locus YPL241C, strain CIN2, stronger effect = lower value 1
